# Experimental data reported in article PMC11006913.
# Where a chain is given by its changes, count along the chain named.
# Legend:
# Assay in all cases: PBM; 200 nM protein, PBS
# Conditions in all cases: dsDNA, one strand shown
# [1] = molecular target: HOXA7 (Homo sapiens, UniProt P31268 116-202)
# [2] = molecular target: HOXA7 (Homo sapiens, UniProt P31268 116-202, W177C)
# [3] = molecular target: HOXC10 (Homo sapiens, UniProt Q9NYD6 254-340)
# [4] = molecular target: HOXD13 (Homo sapiens, UniProt P35453 263-343, T313R)
# [5] = molecular target: HOXD13 (Homo sapiens, UniProt P35453 263-343)
# [6] = molecular target: HOXC10 (Homo sapiens, UniProt Q9NYD6 254-340, K271E)
# [7] = molecular target: HOXD13 (Homo sapiens, UniProt P35453 263-343, T313A)
# [8] = molecular target: HOXB6 (Homo sapiens, UniProt P17509 132-218, K202E)
# [9] = molecular target: MSX2 (Homo sapiens, UniProt P35548 130-214, R199I)
# [10] = molecular target: MSX2 (Homo sapiens, UniProt P35548 130-214)
# [11] = molecular target: MSX2 (Homo sapiens, UniProt P35548 130-214, F161Y)
# [12] = molecular target: HOXB6 (Homo sapiens, UniProt P17509 132-218)
# [13] = molecular target: T1, PAX4 (Homo sapiens, UniProt O43316 9-242, R200K)
# T1 sequence: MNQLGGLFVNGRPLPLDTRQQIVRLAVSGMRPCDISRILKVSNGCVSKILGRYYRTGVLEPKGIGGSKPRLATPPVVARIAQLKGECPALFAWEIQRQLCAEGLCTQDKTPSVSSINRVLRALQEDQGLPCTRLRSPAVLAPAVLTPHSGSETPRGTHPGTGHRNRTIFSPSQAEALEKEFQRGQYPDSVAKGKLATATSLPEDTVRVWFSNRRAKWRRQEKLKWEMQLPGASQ
# [14] = molecular target: T2, PAX4 (Homo sapiens, UniProt O43316 9-242, R227W)
# T2 sequence: T1 sequence with K192R, R219W
# [15] = molecular target: CRX (Homo sapiens, UniProt O43186 26-111, R41L)
# [16] = molecular target: HOXA2 (Homo sapiens, UniProt O43364 129-215, R185T)
# [17] = molecular target: HOXA2 (Homo sapiens, UniProt O43364 129-215, R185K)
# [18] = molecular target: PROP1 (Homo sapiens, UniProt O75360 56-141)
# [19] = molecular target: PROP1 (Homo sapiens, UniProt O75360 56-141, R99H)
# [20] = molecular target: PROP1 (Homo sapiens, UniProt O75360 56-141, F88S)
# [21] = molecular target: HOXA2 (Homo sapiens, UniProt O43364 129-215, Y150S)
# [22] = molecular target: HOXA2 (Homo sapiens, UniProt O43364 129-215)
# [23] = molecular target: ALX3 (Homo sapiens, UniProt O95076 139-225, N203Q)
# [24] = molecular target: ALX3 (Homo sapiens, UniProt O95076 139-225)
# [25] = molecular target: ALX3 (Homo sapiens, UniProt O95076 139-225, L168Q)
# [26] = molecular target: ALX3 (Homo sapiens, UniProt O95076 139-225, L168V)
# [27] = molecular target: ALX3 (Homo sapiens, UniProt O95076 139-225, N203S)
# [28] = molecular target: PRRX1 (Homo sapiens, UniProt P54821 80-166, F113S)
# [29] = molecular target: T3, PAX4 (Homo sapiens, UniProt O43316 9-242)
# T3 sequence: T1 sequence with K192R
# [30] = molecular target: T4, PAX4 (Homo sapiens, UniProt O43316 9-242, R200Q)
# T4 sequence: T1 sequence with K192Q
# [31] = molecular target: T5, PAX4 (Homo sapiens, UniProt O43316 9-242, F177V)
# T5 sequence: T1 sequence with F169V, K192R
# [32] = molecular target: T6, PAX4 (Homo sapiens, UniProt O43316 9-242, F177Y)
# T6 sequence: T1 sequence with F169Y, K192R
# [33] = molecular target: PRRX1 (Homo sapiens, UniProt P54821 80-166)
# [34] = molecular target: ALX4 (Homo sapiens, UniProt Q9H161 200-286)
# [35] = molecular target: ALX4 (Homo sapiens, UniProt Q9H161 200-286, Q225E)
# Sequence of ALX4 (Homo sapiens, UniProt Q9H161 200-286, Q225E) (Q9H161 200-286 Q225E): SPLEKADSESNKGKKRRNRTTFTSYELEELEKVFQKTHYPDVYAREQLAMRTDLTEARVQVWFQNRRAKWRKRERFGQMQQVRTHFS
# Sequence of HOXD13 (Homo sapiens, UniProt P35453 263-343, T313R) (P35453 263-343 T313R): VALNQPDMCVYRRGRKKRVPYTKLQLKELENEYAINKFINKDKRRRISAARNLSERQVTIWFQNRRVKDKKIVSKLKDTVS
# Sequence of HOXA7 (Homo sapiens, UniProt P31268 116-202) (P31268 116-202): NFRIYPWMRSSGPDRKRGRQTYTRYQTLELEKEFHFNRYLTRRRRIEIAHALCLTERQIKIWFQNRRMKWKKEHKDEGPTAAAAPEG
# Sequence of HOXD13 (Homo sapiens, UniProt P35453 263-343) (P35453 263-343): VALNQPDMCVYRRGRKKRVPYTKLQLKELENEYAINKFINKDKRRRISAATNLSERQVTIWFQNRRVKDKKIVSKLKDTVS
# Sequence of HOXC10 (Homo sapiens, UniProt Q9NYD6 254-340, K271E) (Q9NYD6 254-340 K271E): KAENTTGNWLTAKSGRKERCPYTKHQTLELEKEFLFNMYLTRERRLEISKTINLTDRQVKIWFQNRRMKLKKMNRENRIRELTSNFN
# Sequence of HOXA7 (Homo sapiens, UniProt P31268 116-202, W177C) (P31268 116-202 W177C): as the sequence (P31268 116-202) above, with W62C counted along it
# Sequence of HOXD13 (Homo sapiens, UniProt P35453 263-343, T313A) (P35453 263-343 T313A): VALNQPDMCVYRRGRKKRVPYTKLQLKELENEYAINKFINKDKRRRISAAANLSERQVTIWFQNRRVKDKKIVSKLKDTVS
# Sequence of HOXC10 (Homo sapiens, UniProt Q9NYD6 254-340) (Q9NYD6 254-340): as the sequence (Q9NYD6 254-340 K271E) above, with E18K counted along it
# Sequence of MSX2 (Homo sapiens, UniProt P35548 130-214, R199I) (P35548 130-214 R199I): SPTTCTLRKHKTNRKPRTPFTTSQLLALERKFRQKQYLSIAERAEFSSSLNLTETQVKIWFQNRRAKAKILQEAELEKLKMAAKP
# Sequence of HOXB6 (Homo sapiens, UniProt P17509 132-218) (P17509 132-218): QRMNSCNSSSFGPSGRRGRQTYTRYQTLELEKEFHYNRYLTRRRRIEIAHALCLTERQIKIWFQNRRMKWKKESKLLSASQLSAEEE
# Sequence of HOXA2 (Homo sapiens, UniProt O43364 129-215) (O43364 129-215): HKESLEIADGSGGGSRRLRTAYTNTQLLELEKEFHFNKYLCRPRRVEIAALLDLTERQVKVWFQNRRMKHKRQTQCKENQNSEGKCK
# Sequence of HOXA2 (Homo sapiens, UniProt O43364 129-215, R185T) (O43364 129-215 R185T): as the sequence (O43364 129-215) above, with R57T counted along it
# Sequence of HOXB6 (Homo sapiens, UniProt P17509 132-218, K202E) (P17509 132-218 K202E): as the sequence (P17509 132-218) above, with K71E counted along it
# Sequence of MSX2 (Homo sapiens, UniProt P35548 130-214, F161Y) (P35548 130-214 F161Y): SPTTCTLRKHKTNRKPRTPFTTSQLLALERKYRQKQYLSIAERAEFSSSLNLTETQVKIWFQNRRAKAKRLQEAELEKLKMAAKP
# Sequence of HOXA2 (Homo sapiens, UniProt O43364 129-215, R185K) (O43364 129-215 R185K): as the sequence (O43364 129-215) above, with R57K counted along it
# Sequence of HOXA2 (Homo sapiens, UniProt O43364 129-215, Y150S) (O43364 129-215 Y150S): as the sequence (O43364 129-215) above, with Y22S counted along it
# Sequence of MSX2 (Homo sapiens, UniProt P35548 130-214) (P35548 130-214): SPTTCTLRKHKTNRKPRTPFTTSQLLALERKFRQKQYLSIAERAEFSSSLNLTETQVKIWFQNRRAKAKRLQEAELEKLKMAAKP
# Sequence of PROP1 (Homo sapiens, UniProt O75360 56-141, R99H) (O75360 56-141 R99H): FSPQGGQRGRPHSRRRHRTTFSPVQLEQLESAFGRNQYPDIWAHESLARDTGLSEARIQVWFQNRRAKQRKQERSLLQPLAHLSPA
# Sequence of ALX4 (Homo sapiens, UniProt Q9H161 200-286) (Q9H161 200-286): as the sequence (Q9H161 200-286 Q225E) above, with E26Q counted along it
# Sequence of ALX3 (Homo sapiens, UniProt O95076 139-225, L168Q) (O95076 139-225 L168Q): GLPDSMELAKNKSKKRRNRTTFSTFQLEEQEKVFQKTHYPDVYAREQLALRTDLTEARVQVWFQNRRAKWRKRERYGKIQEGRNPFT
# Sequence of PRRX1 (Homo sapiens, UniProt P54821 80-166, F113S) (P54821 80-166 F113S): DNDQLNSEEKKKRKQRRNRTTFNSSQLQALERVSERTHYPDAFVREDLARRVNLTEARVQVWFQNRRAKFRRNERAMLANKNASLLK
# Sequence of ALX3 (Homo sapiens, UniProt O95076 139-225, N203Q) (O95076 139-225 N203Q): as the sequence (O95076 139-225 L168Q) above, with Q30L, N65Q counted along it
# Sequence of ALX3 (Homo sapiens, UniProt O95076 139-225) (O95076 139-225): as the sequence (O95076 139-225 L168Q) above, with Q30L counted along it
# Sequence of PROP1 (Homo sapiens, UniProt O75360 56-141) (O75360 56-141): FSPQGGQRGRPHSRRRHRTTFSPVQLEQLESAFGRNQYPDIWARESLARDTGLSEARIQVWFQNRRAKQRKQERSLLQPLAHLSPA
# Sequence of CRX (O43186 26-111 R41L): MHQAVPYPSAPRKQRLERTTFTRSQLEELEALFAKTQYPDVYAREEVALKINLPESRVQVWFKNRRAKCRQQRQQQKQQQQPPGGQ
# Sequence of ALX3 (Homo sapiens, UniProt O95076 139-225, L168V) (O95076 139-225 L168V): as the sequence (O95076 139-225 L168Q) above, with Q30V counted along it
# Sequence of ALX3 (Homo sapiens, UniProt O95076 139-225, N203S) (O95076 139-225 N203S): as the sequence (O95076 139-225 L168Q) above, with Q30L, N65S counted along it
# Sequence of PROP1 (Homo sapiens, UniProt O75360 56-141, F88S) (O75360 56-141 F88S): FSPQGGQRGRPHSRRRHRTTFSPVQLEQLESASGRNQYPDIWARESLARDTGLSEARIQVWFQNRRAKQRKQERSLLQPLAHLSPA
# Sequence of PRRX1 (Homo sapiens, UniProt P54821 80-166) (P54821 80-166): as the sequence (P54821 80-166 F113S) above, with S34F counted along it
sequence,measurement,setting,value
CAGCAACC,binding signal,[1],"8.52 upbm affinity estimate (log intensity, higher = more binding, comparable within an allelic series)"
same,binding signal,[2],"8.47 upbm affinity estimate (log intensity, higher = more binding, comparable within an allelic series)"
CGCGTTTC,binding signal,[1],"8.49 upbm affinity estimate (log intensity, higher = more binding, comparable within an allelic series)"
same,binding signal,[2],"8.39 upbm affinity estimate (log intensity, higher = more binding, comparable within an allelic series)"
TTACACAA,binding signal,[3],"10.5 upbm affinity estimate (log intensity, higher = more binding, comparable within an allelic series)"
GACAGTAA,binding signal,[3],"11 upbm affinity estimate (log intensity, higher = more binding, comparable within an allelic series)"
TCATTTCA,binding signal,[1],"9.51 upbm affinity estimate (log intensity, higher = more binding, comparable within an allelic series)"
same,binding signal,[2],"8.76 upbm affinity estimate (log intensity, higher = more binding, comparable within an allelic series)"
GATGTTAA,binding signal,[3],"10.8 upbm affinity estimate (log intensity, higher = more binding, comparable within an allelic series)"
GGAACTCA,binding signal,[1],"8.54 upbm affinity estimate (log intensity, higher = more binding, comparable within an allelic series)"
same,binding signal,[2],"8.56 upbm affinity estimate (log intensity, higher = more binding, comparable within an allelic series)"
ACCTCGCT,binding signal,[1],"8.51 upbm affinity estimate (log intensity, higher = more binding, comparable within an allelic series)"
same,binding signal,[2],"8.51 upbm affinity estimate (log intensity, higher = more binding, comparable within an allelic series)"
GCACGTTA,binding signal,[3],"10.7 upbm affinity estimate (log intensity, higher = more binding, comparable within an allelic series)"
AGCTCGGA,binding signal,[1],"8.37 upbm affinity estimate (log intensity, higher = more binding, comparable within an allelic series)"
same,binding signal,[2],"8.35 upbm affinity estimate (log intensity, higher = more binding, comparable within an allelic series)"
ATGCCATA,binding signal,[3],"11 upbm affinity estimate (log intensity, higher = more binding, comparable within an allelic series)"
AAATTGCC,binding signal,[1],"10.3 upbm affinity estimate (log intensity, higher = more binding, comparable within an allelic series)"
same,binding signal,[2],"8.7 upbm affinity estimate (log intensity, higher = more binding, comparable within an allelic series)"
CGGTCCGC,binding signal,[1],"8.63 upbm affinity estimate (log intensity, higher = more binding, comparable within an allelic series)"
same,binding signal,[2],"8.41 upbm affinity estimate (log intensity, higher = more binding, comparable within an allelic series)"
GGAGGCCC,binding signal,[3],"10 upbm affinity estimate (log intensity, higher = more binding, comparable within an allelic series)"
same,binding signal,[4],"9.34 upbm affinity estimate (log intensity, higher = more binding, comparable within an allelic series)"
same,binding signal,[5],"9.46 upbm affinity estimate (log intensity, higher = more binding, comparable within an allelic series)"
same,binding signal,[6],"9.99 upbm affinity estimate (log intensity, higher = more binding, comparable within an allelic series)"
same,binding signal,[7],"9.59 upbm affinity estimate (log intensity, higher = more binding, comparable within an allelic series)"
GGCTAGCC,binding signal,[3],"9.92 upbm affinity estimate (log intensity, higher = more binding, comparable within an allelic series)"
same,binding signal,[8],"8.91 upbm affinity estimate (log intensity, higher = more binding, comparable within an allelic series)"
same,binding signal,[9],"9.46 upbm affinity estimate (log intensity, higher = more binding, comparable within an allelic series)"
same,binding signal,[4],"9.4 upbm affinity estimate (log intensity, higher = more binding, comparable within an allelic series)"
same,binding signal,[5],"9.37 upbm affinity estimate (log intensity, higher = more binding, comparable within an allelic series)"
same,binding signal,[6],"9.98 upbm affinity estimate (log intensity, higher = more binding, comparable within an allelic series)"
same,binding signal,[10],"9.52 upbm affinity estimate (log intensity, higher = more binding, comparable within an allelic series)"
same,binding signal,[7],"9.39 upbm affinity estimate (log intensity, higher = more binding, comparable within an allelic series)"
same,binding signal,[11],"9.51 upbm affinity estimate (log intensity, higher = more binding, comparable within an allelic series)"
same,binding signal,[12],"8.87 upbm affinity estimate (log intensity, higher = more binding, comparable within an allelic series)"
AGGGCGGA,binding signal,[3],"9.89 upbm affinity estimate (log intensity, higher = more binding, comparable within an allelic series)"
same,binding signal,[4],"9.35 upbm affinity estimate (log intensity, higher = more binding, comparable within an allelic series)"
same,binding signal,[5],"9.36 upbm affinity estimate (log intensity, higher = more binding, comparable within an allelic series)"
same,binding signal,[6],"9.9 upbm affinity estimate (log intensity, higher = more binding, comparable within an allelic series)"
same,binding signal,[7],"9.37 upbm affinity estimate (log intensity, higher = more binding, comparable within an allelic series)"
TAATACGA,binding signal,[3],"11 upbm affinity estimate (log intensity, higher = more binding, comparable within an allelic series)"
same,binding signal,[13],"11.6 upbm affinity estimate (log intensity, higher = more binding, comparable within an allelic series)"
same,binding signal,[14],"10.9 upbm affinity estimate (log intensity, higher = more binding, comparable within an allelic series)"
same,binding signal,[15],"10.4 upbm affinity estimate (log intensity, higher = more binding, comparable within an allelic series)"
CTGCCCCC,binding signal,[3],"9.96 upbm affinity estimate (log intensity, higher = more binding, comparable within an allelic series)"
same,binding signal,[16],"6.91 upbm affinity estimate (log intensity, higher = more binding, comparable within an allelic series)"
same,binding signal,[17],"9.95 upbm affinity estimate (log intensity, higher = more binding, comparable within an allelic series)"
same,binding signal,[6],"9.97 upbm affinity estimate (log intensity, higher = more binding, comparable within an allelic series)"
same,binding signal,[18],"6.68 upbm affinity estimate (log intensity, higher = more binding, comparable within an allelic series)"
same,binding signal,[19],"6.59 upbm affinity estimate (log intensity, higher = more binding, comparable within an allelic series)"
same,binding signal,[20],"6.14 upbm affinity estimate (log intensity, higher = more binding, comparable within an allelic series)"
same,binding signal,[21],"10.3 upbm affinity estimate (log intensity, higher = more binding, comparable within an allelic series)"
same,binding signal,[22],"7.21 upbm affinity estimate (log intensity, higher = more binding, comparable within an allelic series)"
GTTTACGA,binding signal,[3],"12.2 upbm affinity estimate (log intensity, higher = more binding, comparable within an allelic series)"
same,binding signal,[4],"10.8 upbm affinity estimate (log intensity, higher = more binding, comparable within an allelic series)"
same,binding signal,[5],"12.1 upbm affinity estimate (log intensity, higher = more binding, comparable within an allelic series)"
same,binding signal,[6],"11.6 upbm affinity estimate (log intensity, higher = more binding, comparable within an allelic series)"
same,binding signal,[7],"11.9 upbm affinity estimate (log intensity, higher = more binding, comparable within an allelic series)"
CGAAGGGC,binding signal,[3],"9.97 upbm affinity estimate (log intensity, higher = more binding, comparable within an allelic series)"
same,binding signal,[23],"7.68 upbm affinity estimate (log intensity, higher = more binding, comparable within an allelic series)"
same,binding signal,[6],"10.1 upbm affinity estimate (log intensity, higher = more binding, comparable within an allelic series)"
same,binding signal,[24],"7.61 upbm affinity estimate (log intensity, higher = more binding, comparable within an allelic series)"
same,binding signal,[25],"7.69 upbm affinity estimate (log intensity, higher = more binding, comparable within an allelic series)"
same,binding signal,[26],"7.8 upbm affinity estimate (log intensity, higher = more binding, comparable within an allelic series)"
same,binding signal,[27],"7.67 upbm affinity estimate (log intensity, higher = more binding, comparable within an allelic series)"
CGCCCCCG,binding signal,[3],"10 upbm affinity estimate (log intensity, higher = more binding, comparable within an allelic series)"
same,binding signal,[13],"9.05 upbm affinity estimate (log intensity, higher = more binding, comparable within an allelic series)"
same,binding signal,[28],"9.19 upbm affinity estimate (log intensity, higher = more binding, comparable within an allelic series)"
same,binding signal,[29],"9.27 upbm affinity estimate (log intensity, higher = more binding, comparable within an allelic series)"
same,binding signal,[8],"8.93 upbm affinity estimate (log intensity, higher = more binding, comparable within an allelic series)"
same,binding signal,[4],"9.18 upbm affinity estimate (log intensity, higher = more binding, comparable within an allelic series)"
same,binding signal,[30],"9.26 upbm affinity estimate (log intensity, higher = more binding, comparable within an allelic series)"
same,binding signal,[5],"9.19 upbm affinity estimate (log intensity, higher = more binding, comparable within an allelic series)"
same,binding signal,[31],"9.01 upbm affinity estimate (log intensity, higher = more binding, comparable within an allelic series)"
same,binding signal,[6],"9.94 upbm affinity estimate (log intensity, higher = more binding, comparable within an allelic series)"
same,binding signal,[32],"8.92 upbm affinity estimate (log intensity, higher = more binding, comparable within an allelic series)"
same,binding signal,[7],"9.4 upbm affinity estimate (log intensity, higher = more binding, comparable within an allelic series)"
same,binding signal,[14],"9.12 upbm affinity estimate (log intensity, higher = more binding, comparable within an allelic series)"
same,binding signal,[33],"9.18 upbm affinity estimate (log intensity, higher = more binding, comparable within an allelic series)"
same,binding signal,[12],"8.91 upbm affinity estimate (log intensity, higher = more binding, comparable within an allelic series)"
GCCCGCAC,binding signal,[3],"10.1 upbm affinity estimate (log intensity, higher = more binding, comparable within an allelic series)"
same,binding signal,[16],"7.43 upbm affinity estimate (log intensity, higher = more binding, comparable within an allelic series)"
same,binding signal,[9],"9.56 upbm affinity estimate (log intensity, higher = more binding, comparable within an allelic series)"
same,binding signal,[17],"10.2 upbm affinity estimate (log intensity, higher = more binding, comparable within an allelic series)"
same,binding signal,[6],"9.97 upbm affinity estimate (log intensity, higher = more binding, comparable within an allelic series)"
same,binding signal,[10],"9.65 upbm affinity estimate (log intensity, higher = more binding, comparable within an allelic series)"
same,binding signal,[11],"9.65 upbm affinity estimate (log intensity, higher = more binding, comparable within an allelic series)"
same,binding signal,[21],"10.4 upbm affinity estimate (log intensity, higher = more binding, comparable within an allelic series)"
same,binding signal,[22],"7.36 upbm affinity estimate (log intensity, higher = more binding, comparable within an allelic series)"
AGCGCTTG,binding signal,[3],"10 upbm affinity estimate (log intensity, higher = more binding, comparable within an allelic series)"
same,binding signal,[34],"7.96 upbm affinity estimate (log intensity, higher = more binding, comparable within an allelic series)"
same,binding signal,[35],"8.27 upbm affinity estimate (log intensity, higher = more binding, comparable within an allelic series)"
same,binding signal,[6],"10.1 upbm affinity estimate (log intensity, higher = more binding, comparable within an allelic series)"
ACCAATAC,binding signal,[3],"10.6 upbm affinity estimate (log intensity, higher = more binding, comparable within an allelic series)"
